The subject of experiment [1] is Wnt5a (protein binding on small-molecule microarray). The experiment in a line: Wnt5a binders on small-molecule microarray, primary screen, biophysical, 635/667 nm fluorescence (AID 1142).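 Also: fluorescence read at 667 nm with signal to noise per printed feature.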 The conditions noted are these: 635 nm fluorescence, higher = more signal.
A short description of experiment [2]: cell viability in Huh7 cells, primary screen, cytotoxicity control for HCV replication inhibitor project, CellTiter-Glo luminescence, basal, 48 h (AID 1143).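 Also: Huh7 hepatoma cells carrying a hepatitis C replication reporter with no stimulus; test concentration not given here.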 The conditions noted are these: Huh7 HCV replicon, higher = more signal, called active from +8 up or from −8 down. In general terms: Cellular ATP, detected with luciferase, serves as a proxy for viable cell number.

Experiment [3] is described as follows: P. aeruginosa biofilm formation inhibitors, primary screen, PAO1 strain, BacTiter-Glo luminescence, LB-PBS (AID 1144). The following applies: 12 h, higher = more signal.
Experiment [4] can be described thus: CREB reporter modulators without forskolin, primary screen, cell-based, PC12, CRE-LacZ reporter, unstimulated (AID 1145). The following applies: no forskolin, luminescence, 4.5 h, higher = more signal, called active from +8 up or from −8 down.
Experiment [5] can be described thus: CREB reporter modulators under forskolin, primary screen, cell-based, PC12, CRE-LacZ reporter, forskolin-stimulated (AID 1146).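 Also: PC12 cells with 6xCRE LacZ reporter stimulated by forskolin 10 µM; beta-galactosidase reporter signal reflecting CREB driven transcription.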 The conditions noted are these: luminescence, 4.5 h, higher = more signal, called active from +8 up or from −8 down.
Experiment [6] concerns the target Streptavidin (Streptomyces avidinii) (UniProt P22629). In words: streptavidin binders on small-molecule microarray, primary screen, artefact control for SMM compound annotation, biophysical, 635/667 nm fluorescence (AID 1147).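 Also: signal reflects streptavidin binding to arrayed compounds as a control protein.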 The conditions noted are these: streptavidin binding, higher = more signal.
The nature of experiment [7]: small-molecule binders of probe aInhba, primary screen, biochemical, small-molecule microarray, 635/667 nm fluorescence (AID 1148).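 Also: score merges 667nm spot fluorescence with signal-to-noise for antibody binding to printed compounds.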 The conditions noted are these: higher = more signal.
Experiment [8] deals with Torsin-1A (Homo sapiens) (UniProt O14656). In words: torsin A binders from cell lysate, primary screen, small-molecule microarray, wild-type, 635/667 nm (AID 1149). The conditions noted are these: COS7 hTOR1A-WT lysate, 635 nm fluorescence, higher = more signal.
For experiment [9] the target is unchanged. In words: small-molecule binders of mutant TOR1A in lysate, primary screen, cell lysate, small-molecule microarray, COS7 lysate, 635/667 nm fluorescence (AID 1150).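 Also: score pools 667 nm emission and signal to noise measuring lysate protein binding.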 The conditions noted are these: COS7 hTOR1A mutant lysate, 635 nm fluorescence, higher = more signal.
Experiment [10] concerns Sonic hedgehog protein (Shh). The experiment in a line: small-molecule binders of Shh protein, primary screen, biochemical, small-molecule microarray, 635/667 nm fluorescence (AID 1151).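 Also: Shh protein binding to compounds spotted on small-molecule microarray slides; score combines spot fluorescence intensity with signal-to-noise across triplicate slides.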 The following applies: small-molecule microarray binding, 635 nm fluorescence; higher = more signal.
Experiment [11] is described as follows: E. coli DRC41 culture turbidity changes, primary screen, E. coli filamentation inducer project, strain DRC41, OD650, 48 h (AID 1152).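 Also: E. coli MC1000 strain DRC41 lacking acrAB efflux pump and sulA.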 The conditions noted are these: E. coli DRC41 (acrAB sulA), higher = more signal, called active from +8 up or from −8 down.
Experiment [12] is described as follows: small-molecule binders of probe aLefty1, primary screen, biochemical, small-molecule microarray, 635/667 nm fluorescence (AID 1153).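 Also: score merges spot fluorescence with signal-to-noise ratio from the scanned slide images.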 The following applies: higher = more signal.
The nature of experiment [13]: PSAC antagonists in infected red cells, primary screen, cell-based, P. falciparum Indochina, OD700, 1 h (AID 1154). The following applies: P. falciparum Indochina infected RBC osmotic lysis, higher = more signal, called active from +8 up or from −8 down.
The nature of experiment [14]: PSAC antagonists in infected red cells, primary screen, cell-based, P. falciparum Indochina, OD700, 2 h (AID 1155).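 Also: lysis reports solute entry through the parasite surface anion channel PSAC; channel blockers reduce lysis of infected cells.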 The conditions noted are these: P. falciparum Indochina infected erythrocytes, osmotic lysis OD700; higher = more signal, called active from +8 up or from −8 down.
Experiment [15] is described as follows: osmotic lysis modulators in infected erythrocytes, primary screen, PSAC antagonist project, cell-based, P. falciparum Indochina, OD700, 3 h (AID 1156). The conditions noted are these: higher = more signal, called active from +8 up or from −8 down.
Experiment [16] in a line: PSAC antagonists in infected red cells, primary screen, cell-based, P. falciparum Indochina, OD700, 18 h (AID 1157). The following applies: P. falciparum Indochina infected erythrocytes, osmotic lysis OD700, 18 h; higher = more signal, called active from +8 up or from −8 down.
Experiment [17] can be described thus: modulators of S6 phosphorylation in cells, primary screen, cell-based, A549, cytoblot, luminescence, serum-stimulated (AID 1158).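 Also: serum-stimulated A549 lung adenocarcinoma cells; signal is phosphorylated S6 detected by cytoblot immunostaining with HRP secondary.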 The conditions noted are these: A549 phospho-S6 cytoblot, 5 h, higher = more signal.
Experiment [18] concerns the target NADPH oxidase 2 (Homo sapiens) (UniProt P04839). In words: NOX2-dependent H2O2 signal modulators, primary screen, NOX inhibitor project, cell-based, HEK293-NOX2, PMA-stimulated, Amplex Red fluorescence (AID 1159). Also: test concentration not given here. The following applies: 45 min, higher = more signal, called active from +8 up or from −8 down.
In experiment [19] the target is NADPH oxidase 4 (Homo sapiens) (UniProt Q9NPH5). In words: NOX4-dependent H2O2 signal modulators, primary screen, NOX inhibitor project, cell-based, HEK293-NOX4, tetracycline-induced, Amplex Red fluorescence (AID 1160). The conditions noted are these: 45 min, higher = more signal, called active from +8 up or from −8 down.
The target of experiment [20] is NADPH oxidase 5 (Homo sapiens) (UniProt Q96PH1). In words: NOX5-dependent H2O2 signal modulators, primary screen, NOX inhibitor project, cell-based, HEK293-NOX5, Amplex Red fluorescence (AID 1161). The following applies: HEK293-NOX5, ionomycin, 45 min, higher = more signal.

The structures appear in SMILES notation. The source made the active and inactive calls. Unless noted, no rule for the calls is given here.

Sequence of NADPH oxidase 4 (Homo sapiens) (Q9NPH5 whole entry, looked up): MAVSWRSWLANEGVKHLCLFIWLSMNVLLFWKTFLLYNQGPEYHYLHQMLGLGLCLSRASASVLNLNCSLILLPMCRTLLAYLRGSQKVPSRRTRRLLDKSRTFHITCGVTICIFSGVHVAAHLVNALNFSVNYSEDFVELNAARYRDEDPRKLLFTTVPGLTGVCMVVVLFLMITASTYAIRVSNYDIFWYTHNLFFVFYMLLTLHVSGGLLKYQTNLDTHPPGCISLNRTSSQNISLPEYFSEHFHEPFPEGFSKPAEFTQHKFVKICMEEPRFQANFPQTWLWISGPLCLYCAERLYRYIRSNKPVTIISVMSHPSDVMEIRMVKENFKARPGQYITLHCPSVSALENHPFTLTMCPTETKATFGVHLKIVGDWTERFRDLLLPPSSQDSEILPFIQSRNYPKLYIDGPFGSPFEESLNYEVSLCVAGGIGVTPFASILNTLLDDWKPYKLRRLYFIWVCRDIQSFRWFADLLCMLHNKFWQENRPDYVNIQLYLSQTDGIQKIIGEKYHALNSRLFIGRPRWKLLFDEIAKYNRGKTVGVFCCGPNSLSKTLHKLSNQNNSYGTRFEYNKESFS
Sequence of Torsin-1A (Homo sapiens) (O14656 whole entry, looked up): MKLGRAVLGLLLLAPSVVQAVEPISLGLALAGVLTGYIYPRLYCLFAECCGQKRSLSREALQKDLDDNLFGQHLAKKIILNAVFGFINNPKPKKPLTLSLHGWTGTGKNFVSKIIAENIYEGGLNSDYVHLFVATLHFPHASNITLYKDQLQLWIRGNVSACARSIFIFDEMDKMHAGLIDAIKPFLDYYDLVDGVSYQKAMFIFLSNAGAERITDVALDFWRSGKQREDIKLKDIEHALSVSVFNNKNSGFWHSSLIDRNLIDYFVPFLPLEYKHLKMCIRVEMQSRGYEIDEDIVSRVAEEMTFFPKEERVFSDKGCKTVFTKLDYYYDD
Sequence of NADPH oxidase 5 (Homo sapiens) (Q96PH1 whole entry, looked up): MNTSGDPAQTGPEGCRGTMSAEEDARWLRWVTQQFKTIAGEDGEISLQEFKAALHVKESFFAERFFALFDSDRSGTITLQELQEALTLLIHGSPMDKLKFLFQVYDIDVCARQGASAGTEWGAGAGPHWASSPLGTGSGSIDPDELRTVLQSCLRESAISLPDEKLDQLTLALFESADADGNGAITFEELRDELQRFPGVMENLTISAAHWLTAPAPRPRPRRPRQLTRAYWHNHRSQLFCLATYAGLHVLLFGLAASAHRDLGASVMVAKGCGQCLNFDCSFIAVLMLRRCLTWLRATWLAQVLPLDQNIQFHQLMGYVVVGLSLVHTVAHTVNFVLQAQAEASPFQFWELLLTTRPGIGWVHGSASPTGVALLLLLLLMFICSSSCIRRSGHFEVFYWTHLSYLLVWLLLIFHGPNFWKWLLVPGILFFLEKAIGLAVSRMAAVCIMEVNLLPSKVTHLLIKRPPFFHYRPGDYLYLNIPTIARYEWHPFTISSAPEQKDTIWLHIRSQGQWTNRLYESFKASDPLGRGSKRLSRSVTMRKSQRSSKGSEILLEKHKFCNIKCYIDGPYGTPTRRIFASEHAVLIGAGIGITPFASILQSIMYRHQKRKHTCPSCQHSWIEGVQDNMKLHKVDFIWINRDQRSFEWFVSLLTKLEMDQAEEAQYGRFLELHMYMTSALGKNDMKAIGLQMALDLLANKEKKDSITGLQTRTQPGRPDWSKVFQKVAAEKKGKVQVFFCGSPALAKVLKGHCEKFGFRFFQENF
Sequence of NADPH oxidase 2 (Homo sapiens) (P04839 whole entry, looked up): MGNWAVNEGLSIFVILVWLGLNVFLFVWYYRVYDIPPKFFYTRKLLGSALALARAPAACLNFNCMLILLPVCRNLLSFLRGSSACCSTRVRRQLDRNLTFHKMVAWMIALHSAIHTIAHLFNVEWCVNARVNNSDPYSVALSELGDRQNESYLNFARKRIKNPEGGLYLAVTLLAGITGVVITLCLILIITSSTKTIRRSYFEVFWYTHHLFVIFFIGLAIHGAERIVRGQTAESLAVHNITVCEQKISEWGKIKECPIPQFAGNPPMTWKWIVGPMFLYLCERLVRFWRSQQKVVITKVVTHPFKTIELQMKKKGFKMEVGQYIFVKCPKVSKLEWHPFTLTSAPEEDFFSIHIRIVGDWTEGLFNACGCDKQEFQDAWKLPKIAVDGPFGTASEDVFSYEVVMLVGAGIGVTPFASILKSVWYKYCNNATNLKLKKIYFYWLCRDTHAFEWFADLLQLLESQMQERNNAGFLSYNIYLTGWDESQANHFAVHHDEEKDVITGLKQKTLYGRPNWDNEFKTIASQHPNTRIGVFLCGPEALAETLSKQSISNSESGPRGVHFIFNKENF
Sequence of Streptavidin (Streptomyces avidinii) (P22629 whole entry, looked up): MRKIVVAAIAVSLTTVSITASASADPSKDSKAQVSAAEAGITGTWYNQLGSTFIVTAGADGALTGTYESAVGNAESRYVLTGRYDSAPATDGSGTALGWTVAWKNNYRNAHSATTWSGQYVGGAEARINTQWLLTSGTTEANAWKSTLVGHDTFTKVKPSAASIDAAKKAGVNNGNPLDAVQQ

Turning to `O=c1cccc(-c2ccc([N+](=O)[O-])cc2)o1`, the composite z-score in [1] is 0.105; in [6] it was 0.315; in experiment [7], 0.165; with Torsin-1A (Homo sapiens) [8] it was -0.0842; with Torsin-1A (Homo sapiens) [9] it was 0.376; in [10], 2.19. In experiment [12], this molecule gave a composite z-score of -0.241. Further, the z-score in experiment [2] is -1.88 (inactive); in [3], -0.982 (inactive); in [4], -0.882 (inactive); in experiment [5], 0.61 (inactive); in experiment [11], 0.609 (inactive); in [13], 0.687 (inactive). The z-score is -0.129 (inactive) in [14]; 0.0448 (inactive) in [15]; -1.08 (inactive) in [16]; 0.248 in [17]; 0.304 (inactive) in experiment [18]; 0.542 (inactive) in experiment [19]. Besides, the z-score in experiment [20] is 0.0589.
With `[N-]=[N+]=Nc1ccccc1C[C@]1(C(=O)NCC(O)CO)COC(c2ccc(OCCCO)cc2)=N1` (stereo not given in full), the composite z-score in [1] is 0.123; in experiment [6], 0.305; in [7] it was -0.0131; in the experiment with Torsin-1A (Homo sapiens) [8], 1.3; with Torsin-1A (Homo sapiens) [9], 1.72; in experiment [10] it was -1.46. In experiment [12], this molecule displayed a composite z-score of 0.0512. For the same molecule, the z-score is -0.231 (inactive) in experiment [2]; -0.3 (inactive) in experiment [3]; 0.493 (inactive) in [4]; -1.1 (inactive) in experiment [5]; 0.759 (inactive) in [11]; 22.8 (active) in experiment [13]. The z-score was 4.35 (inactive) in experiment [14]; 3.57 (inactive) in experiment [15]; 1.06 (inactive) in experiment [16]; 0.575 in experiment [17]; 1.52 (inactive) in [18]; 0.179 (inactive) in [19]. Moreover, the z-score in experiment [20] was -1.13.
Consider `CC(C)N1C(=O)C[C@@](C(=O)O)(c2ccc([N+](=O)[O-])cc2)[C@H]1c1ccc(CO)cc1`, for which the composite z-score in [1] was -0.0691; in experiment [6] it was -0.923; in [7] it was -0.0288; with Torsin-1A (Homo sapiens) [8], -0.254; in the experiment with Torsin-1A (Homo sapiens) [9], -0.0237; in experiment [10] it was -0.878. Further, in experiment [12], the composite z-score is 0.188. The z-score was 0.034 (inactive) in [2]; 1.17 (inactive) in experiment [3]; 0.441 (inactive) in experiment [4]; -0.303 (inactive) in experiment [5]; 1.47 (inactive) in [11]; 3.45 (inactive) in [13]. For the same molecule, the z-score was 0.654 (inactive) in experiment [14]; 0.415 (inactive) in experiment [15]; 0.159 (inactive) in experiment [16]; 0.126 in [17]; -2.39 (inactive) in [18]; 0.251 (inactive) in experiment [19]. Further, the z-score in [20] is 1.02.
On to `COc1cc2c(cc1O)C=[N+](Cc1sc3ccccc3c1Cl)CC2`, for which the composite z-score in experiment [1] was -0.245; in experiment [6] it was 0.0042; in experiment [7] it was -0.0308; in the experiment with Torsin-1A (Homo sapiens) [8] it was 0.166; with Torsin-1A (Homo sapiens) [9] it was 0.276; in experiment [10] it was 0.66. The composite z-score in experiment [12] was 0.065. Also, the z-score in experiment [2] was -2.33 (inactive); in experiment [3], 0.206 (inactive); in experiment [4] it was -0.348 (inactive); in [5], 0.982 (inactive); in experiment [11] it was -0.569 (inactive); in experiment [13], 5.58 (inactive). For the same molecule, the z-score in experiment [14] is 2 (inactive); in experiment [15], -0.703 (inactive); in [16], 1.58 (inactive); in experiment [17] it was -0.336; in [18] it was -3.84 (inactive); in experiment [19], -2.35 (inactive). The same molecule showed a z-score in experiment [20] of -4.02.
As for `Cc1ccc(S[C@]2(C(=O)NCCN3CCOCC3)CC(=O)N(Cc3ccccc3Cl)[C@@H]2c2ccc(CO)cc2I)cc1`, the composite z-score in experiment [1] is 0.0976; in [6], -0.343; in [7], 0.658; with Torsin-1A (Homo sapiens) [8] it was -1.69; in the experiment with Torsin-1A (Homo sapiens) [9], 0.75; in experiment [10], -0.316. In experiment [12], this molecule came in with a composite z-score of 1.55. The z-score in experiment [2] is -2.1 (inactive); in [3], -0.0266 (inactive); in [4], -0.581 (inactive); in [5], 0.631 (inactive); in experiment [11], 0.377 (inactive); in experiment [13], 5.93 (inactive). Moreover, the z-score is 0.989 (inactive) in experiment [14]; 0.676 (inactive) in [15]; 0.4 (inactive) in [16]; -0.389 in experiment [17]; 1.78 (inactive) in experiment [18]; -1.12 (inactive) in experiment [19]. This molecule also returned a z-score in [20] of 1.15.

The record behind these values is PubChem BioAssay.
